We go through nine compounds from PubChem BioAssay (NCI).

Common to all, as to assay: NCI-60 one-dose screen, 48 h (100 = growth as untreated, 0 = no growth, -100 = all killed)
The subject of assay [1] is HCT-15 colon. The note with it: 10 µM unless noted.
Assay [2] relates to HT29 colon. The note with it: 10 µM unless noted.
Assay [3] concerns SNB-75 CNS. The note with it: 10 µM unless noted.
Assay [4] concerns U251 CNS. The note with it: 10 µM unless noted.
The subject of assay [5] is PC-3 prostate. The conditions noted are these: 10 µM unless noted.
The subject of assay [6] is SK-MEL-5 melanoma. The note with it: 10 µM unless noted.
In assay [7] the test system is UACC-62 melanoma. The conditions noted are these: 10 µM unless noted.
For assay [8], the system named is LOX IMVI melanoma. The note with it: 10 µM unless noted.
Assay [9] relates to SK-MEL-28 melanoma. The note with it: 10 µM unless noted.
The test system of assay [10] is SK-MEL-2 melanoma. The note with it: 10 µM unless noted.
The subject of assay [11] is SN12C renal. The note with it: 10 µM unless noted.
Assay [12] relates to UO-31 renal. The conditions noted are these: 10 µM unless noted.
The subject of assay [13] is ACHN renal. The note with it: 10 µM unless noted.
For assay [14], the system named is CAKI-1 renal. The conditions noted are these: 10 µM unless noted.
In assay [15] the test system is A498 renal. The conditions noted are these: 10 µM unless noted.
Assay [16] has as its system MOLT-4 leukemia. The note with it: 10 µM unless noted.
The subject of assay [17] is EKVX NSCLC. The note with it: 10 µM.
Assay [18] has as its system TK-10 renal. The conditions noted are these: 10 µM unless noted.
In assay [19] the test system is CCRF-CEM leukemia. The conditions noted are these: 10 µM.
The subject of assay [20] is SNB-19 CNS. The note with it: 10 µM unless noted.

Compounds without any hit were thinned out: in the full panel of roughly 83,000, 20% have a hit.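 96-well plates, one dose, 48 hours. Percent growth reported; active if below 10.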 Unmarked numbers belong to inactive results. Activity calls are given as the source filed them.

For `COc1cc(C(=O)Nc2ccc(N(C)C)cc2)cc(OC)c1OC`, the growth is 73.3% in assay [1]; 86.2% in assay [2]; 74.9% in assay [3]; 95.4% in [4]; 91.4% in [5]; 89.9% in [6]. Further, the growth was 82% in [7]; 93.3% in assay [8]; 81.9% in [9]; 78.8% in assay [10]; 94.2% in [11]; 85.8% in [12]. Moreover, the growth is 93.1% in [13], 91.1% in assay [14], 82.1% in assay [15] and 92% in assay [16].
In the case of `CCCCN(CCC)CCCCCCCCCCN1CCCc2ccccc21`, the growth in [1] is 78.8%; in assay [2], 21.8%; in assay [3], 89%; in [4], 87.7%; in assay [5], 45.8%; in [6] it was 98.8%. Besides, the growth is 67.8% in assay [8]; 118% in assay [9]; 92.3% in assay [10]; 64.3% in assay [17]; 82.7% in [18]; 82.7% in [13]. Further, the results for the growth in assay [14], in assay [19] and in assay [16] were 63.2%, 26.8% and 50.5%, respectively.
As to `Cc1ccc(C(=O)C(Br)C(Br)c2ccccc2)cc1` (centres undefined), the growth in [1] is 80.3%; in [2] it was 101%; in assay [3] it was 82.9%; in assay [4], 82.7%; in [5] it was 108%; in assay [6], 94.3%. Besides, the growth in [7] was 94.7%; in [8] it was 66.6%; in [9], 101%; in [10], 113%; in assay [11], 86.4%; in assay [12] it was 66.9%. The growth in [13] was 44.3%; in [14], 55.1%; in assay [15], 75.6%; in assay [16] it was 46%.
As for `COc1ccc(Cn2cc3c(c2-c2ccc(O)cc2)CCc2cnoc2-3)cc1`, the growth is 21.3% in [1]; 19.9% in assay [2]; 47.1% in assay [20]; 27.6% in assay [4]; 27% in assay [5]; 19.2% in assay [6]. Also, the growth in [7] was 44.5%; in assay [8] it was 35.4%; in [9] it was 54.3%; in assay [10] it was 43.7%; in [17], 28.3%; in assay [11], 40.8%. Further, the growth in assay [12] was 35.4%; in assay [18], 72.8%; in assay [13], 34.1%; in assay [14], 15.3%; in assay [15] it was -1.96% (active); in assay [19], 14.1%. Moreover, in assay [16], the growth was 24.3%.
In the case of `O=C(/C=C1\C(=O)N(Cc2ccc([N+](=O)[O-])cc2)c2ccccc21)c1ccc(OCCN2CCCCC2)cc1`, the growth in assay [1] was -80.6% (active); in [2], -89.3% (active); in [20], 57.9%; in assay [4], -46.5% (active); in assay [5], -52.3% (active); in [6] it was 33.9%. In addition, the growth in [7] is -74% (active); in assay [8], -82.7% (active); in assay [9] it was -51% (active); in [10], -29.1% (active); in assay [17], 1.78% (active); in [11], -67% (active). Further, the growth in assay [12] is -97.1% (active); in [18], -81.4% (active); in [13] it was -98.6% (active); in assay [15], 56.6%; in assay [16], -26.5% (active).
With `CCCCCC(=C/c1ccccc1)/C=N/N=C(N)N`, the growth in assay [1] is -37.8% (active); in assay [2], -66.3% (active); in assay [3], 56.6%; in assay [5] it was 37.8%; in assay [8], -37.6% (active); in assay [9], -90.2% (active). Further, the growth in assay [10] is -55.7% (active); in assay [17], 46.1%; in [12], -53.2% (active); in assay [18] it was 72.9%; in assay [13], 1.62% (active); in assay [19], 15.7%. The growth in assay [16] is 8.92% (active).
Consider `CCNc1nnc(COc2ccc(CNC(=O)CCCC/C=C/C(C)C)cc2OC)o1`, for which the growth in [1] was 96.9%; in assay [2] it was 105%; in [20] it was 104%; in assay [4] it was 98.3%; in assay [5], 104%; in assay [6] it was 102%. The growth in assay [7] is 95%; in assay [8], 93.2%; in [9], 104%; in assay [10], 104%; in assay [17], 96.7%; in assay [11], 104%. The growth in assay [12] is 84.2%; in assay [18], 107%; in assay [13], 101%; in [15], 109%; in assay [19] it was 97.5%; in assay [16], 104%.
Turning to `CCOC(=O)CCCCCCCCC(=O)OCC`, the growth in [1] is 117%; in assay [2] it was 109%; in assay [20] it was 103%; in [4] it was 97.2%; in assay [5], 101%; in [6] it was 107%. Besides, the growth is 102% in assay [7]; 96.9% in assay [8]; 110% in assay [9]; 112% in [10]; 118% in [17]; 102% in assay [11]. In addition, the growth in assay [12] was 95.7%; in assay [18] it was 104%; in assay [13], 113%; in assay [14], 105%; in assay [15], 93.9%; in assay [16], 95.2%.
Regarding `CCOC(=O)C1CCCN1C(=O)C1(NC(C)=O)CCCC1` (centres undefined), the growth in [1] is 106%; in [2], 124%; in assay [20], 125%; in [4], 104%; in [5], 95.6%; in [6], 109%. Also, the growth in assay [7] was 121%; in assay [8], 104%; in [9], 114%; in assay [10] it was 110%; in [17], 100%; in [11], 118%. In addition, the growth in assay [12] is 88.5%; in assay [18] it was 107%; in assay [13], 117%; in assay [19], 97.4%; in assay [16], 116%.
